The list is not random: actives were taken first. Their share in the collection is about 2.1%.
ugtP null kill: kills S. aureus RN4220 lacking UgtP | S. aureus RN4220 ugtP deletion, OD600 growth, 16 h | growth inhibition, % (concentration not given with the values) | hit rate 0.54% among 330,000 | AID 1259309; in the data active = growth inhibition above about 68%;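 note: plate controls were untreated wells for no effect and antibiotic for full effect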
PfHsp40 rescue: compounds rescuing yeast from Plasmodium falciparum HSP40 toxicity; growth rescue, % at 12.5 µM; S. cerevisiae expressing PfHsp40, growth rescue, ATP luminescence; AID 504582; hit rate 0.68% among 340,000; in the data active = growth rescue above about 28%, passing the limit was not always enough;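 note: yeast W303a lacking pdr1 and pdr3 grown in galactose medium; growth measured after three days at 30 °C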
CCHF vOTU inh: CCHFV vOTU protease inhibition; Pep-AMC fluorescence; inhibition, % at 11.5 µM; hit rate 0.55% among 370,000; AID 651958; in the data active = inhibition above about 30%; note: 0% = vehicle wells with enzyme and 100% = no enzyme wells
PrPC TRFRET: reduces human prion protein on the cell surface; cell surface PrPC, TR-FRET read-out; P04156; inhibition, % at 13.8 µM; hit rate 0.43% among 370,000; in the data active = inhibition above about 24%; note: 0% = median of the test wells and 100% = reference compound wells
RN4220 kill: S. aureus RN4220 growth inhibition | OD600, 16 h | inhibition, % (no concentration beside the values) | hit rate 0.33% among 330,000 | AID 1259311; in the data active = inhibition above about 85%;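 note: plate controls were untreated cells for no effect and reference antibiotic for full effect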
PrP 5UTR inh: inhibition of PrP 5' UTR reporter expression | cell-based PrP 5' UTR mRNA reporter, plate reader | AID 488862 | hit rate 0.35% among 340,000 | inhibition, % (test concentration not listed); in the data active = inhibition above about 52%; note: 0 = median of the neutral control wells
PrPC TRFRET cf: cell surface PrPC inhibition, TR-FRET confirmation | hit rate 65% among 1,500 | shares compounds with PrPC TRFRET | inhibition, % at 13.8 µM | cell surface PrPC level; in the data active = inhibition above about 25%
LD9 tox: LD9 cell cytotoxicity, PrPc inhibitor counter-screen; shares compounds with PrPC TRFRET; LD9 cells cytotoxicity, luminescence viability; inhibition, % at 13.8 µM; hit rate 29% among 1,500; AID 743201; in the data active = inhibition above about 9.5%
* = called active by the depositor; . = not tested or not shown.

SMILES | ugtP null kill | PfHsp40 rescue | CCHF vOTU inh | PrPC TRFRET | RN4220 kill | PrP 5UTR inh | PrPC TRFRET cf | LD9 tox
CCC(C)Cc1cn(C(CCCCNC(=O)OC(C)(C)C)C(=O)NCCCCCCCCCCC(=O)N2CCN(C(=O)OC(C)(C)C)CC2)nn1 (stereo not drawn) | 2 | . | . | . | -3 | . | . | .
COc1ccccc1CCn1cnc(-c2ccc(F)cc2)c1CC(C)C | . | . | 27 | 9 | . | . | . | .
CN1CC2C3C(=O)N(Cc4ccccc4)C(=O)C3[C@](C)(C1=O)N2C(=O)c1ccc(Cl)cc1 (stereo partly drawn) | -2 | . | . | . | 3 | . | . | .
COc1ccc(SCC(Cc2ccccc2)N2CCC(NC(=O)OCc3ccccc3)CCC2=O)cc1 (stereo not drawn) | 3 | . | . | . | -5 | . | . | .
CNC(=O)C(C)C1C[C@@]1(C)C(NC(=O)OCc1ccccc1)c1ccccc1 (stereo partly drawn) | 3 | . | . | . | 3 | . | . | .
CCc1ccc(NC(=O)c2nc(S(=O)(=O)Cc3ccccc3)ncc2Cl)cc1 | . | 1 | 14 | 64* | . | -20 | 24 | 96*
CCN1CCc2c(sc(NC(=O)c3ccc(S(=O)(=O)N4CCCCCC4)cc3)c2C(=O)NC)C1 | 0 | 1 | 17 | 52* | -3 | 2 | -24 | -3
O=C(NC(NC(=S)Nc1ccccc1Cl)C(Cl)(Cl)Cl)c1cccc(Cl)c1 (stereo not drawn) | 73 | 0 | 18 | 25* | 53 | -22 | 40* | 11*
Cc1csc(NC(=O)C2CC(=O)N(c3ccc4c(c3)OCCO4)C2)n1 (stereo not drawn) | -1 | -1 | -2 | 6 | 2 | -26 | . | .
O=C(NCc1ccncc1)C(=O)Nc1nc(C23CC4CC(CC(C4)C2)C3)cs1 | -16 | -2 | -6 | 35* | 2 | -17 | 36* | 2
CN1CCN(C2CCN(Cc3ccc(O)c4ncccc34)CC2)CC1 | 1 | -1 | 10 | 34* | 3 | -11 | 2 | -6
Cc1cc2cc(CNC(=O)c3ccc(S(=O)(=O)N4CCCCC4)cc3)ccc2n1C | -9 | 0 | 13 | 39* | 9 | -3 | 21 | -8
COC(=O)C1=C(c2ccc(S(C)(=O)=O)cc2)CC2CCC1N2C(=O)NCCS(C)=O (stereo not drawn) | -2 | . | . | . | 7 | . | . | .
CC=CC=CC(=O)Nc1cccc(C2=NOC3(C2)CC(C(N)=O)N(C(=O)COc2ccc(Cl)cc2)C3)c1 (stereo not drawn) | -23 | . | . | . | 4 | . | . | .
Cc1ccc(CNC(=O)c2ccc(S(=O)(=O)N3CCCCC3)cc2)cc1 | 2 | -1 | -8 | 17 | 3 | -15 | . | .
COc1ccccc1-c1ncn(Cc2cccc(-c3ccccc3)c2)c1CC(C)C | . | . | 23 | 27* | . | . | 15 | 7
CCOc1ccc(C2NC(=O)NC(c3ccccc3)=C2C(C)=O)cc1OC (stereo not drawn) | 16 | 1 | -3 | 27* | 7 | -6 | 21 | 1
Cc1cc(C)c2nc(SCC(=O)NNC(=O)c3ccco3)c(C)cc2c1 | -6 | 0 | 9 | 44* | 4 | -12 | 45* | -2
CCCc1c(-c2ccc(F)cc2F)ncn1Cc1cccc(-c2ccccc2)c1 | . | . | 25 | 30* | . | . | 18 | 8
Cc1ccc2nc3c(c(C(=O)O)c2c1)CCC3 | 4 | 0 | 9 | 2 | 8 | -19 | . | .
C=CCn1c(COc2ccccc2)nnc1SCC(=O)c1ccc(-c2ccccc2)cc1 | . | . | 8 | -11 | . | . | . | .
COCC(=O)Nc1cc(C)cn(Cc2cccc(C(F)(F)F)c2)c1=O | -3 | -2 | 6 | -10 | 0 | -12 | . | .
CC(C)(C)C1CCC(=O)N(C(CC#N)Cc2ccccc2)CC1 (stereo not drawn) | 2 | . | . | . | -1 | . | . | .
CN(C)S(=O)(=O)Oc1cccc(C(=O)Nc2cccc(Cl)c2)c1 | 2 | 0 | 2 | 24* | 3 | -48 | 22 | 20*
COc1cc2cccc(OC)c(=O)c2c(O)c1OC | 9 | -1 | 11 | -28 | 4 | -35 | . | .
CC1=CCC(C(=O)O)(C(=O)NN=Cc2cccs2)C(c2ccc([N+](=O)[O-])cc2)C1 (stereo not drawn) | -8 | . | . | . | -3 | . | . | .
O=C(NN=Cc1ccco1)C1CC1c1ccccc1 (stereo not drawn) | -1 | . | . | . | -2 | . | . | .

Screens (PubChem BioAssay)
